# Assay results taken from article PMC7862700, “An all-to-all approach to the identification of sequence-specific readers for epigenetic DNA modifications on cytosine”.
# Columns and labels:
# Assay in all cases: DAPPL (digital affinity profiling via proximity ligation, sequencing); 10 mM Tris-HCl pH 7.5, 50 mM NaCl, 1 mM DTT, 4% glycerol, room temperature, 30 min; GST-TFs on glutathione beads, 16-mer random dsDNA library, 0.1% formaldehyde crosslink after washing; high values mean tight binding
# FLI1 = molecular target: T1, FLI1 (Homo sapiens, UniProt Q01543 1-452); conditions: protein: recombinant; tags: N-terminal GST; dsDNA, one strand shown
# T1 sequence: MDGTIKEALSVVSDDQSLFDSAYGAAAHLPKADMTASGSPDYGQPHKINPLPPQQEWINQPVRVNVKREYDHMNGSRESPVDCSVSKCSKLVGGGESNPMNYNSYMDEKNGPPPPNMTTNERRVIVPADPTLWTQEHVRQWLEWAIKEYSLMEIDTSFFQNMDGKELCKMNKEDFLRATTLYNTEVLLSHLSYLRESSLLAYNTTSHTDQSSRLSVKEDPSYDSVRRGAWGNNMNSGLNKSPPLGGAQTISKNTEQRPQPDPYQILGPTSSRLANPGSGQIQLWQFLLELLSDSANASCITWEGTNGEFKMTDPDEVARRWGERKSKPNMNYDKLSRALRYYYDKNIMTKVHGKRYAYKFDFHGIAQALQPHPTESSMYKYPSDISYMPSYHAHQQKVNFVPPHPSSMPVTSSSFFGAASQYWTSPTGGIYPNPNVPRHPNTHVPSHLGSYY
# Procedure, shortened: (§1)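 Pools were built from human transcription factors expressed in yeast as GST fusions, captured on glutathione beads and DNA-barcoded, along with a tag-only sample. Incubation with 200 nmole of a 16-mer random double-stranded DNA library lasted 30 min at room temperature in Tris/NaCl/DTT/glycerol buffer, and was followed by washing, 0.1% formaldehyde crosslinking, proximity ligation, PCR amplification and Illumina NextSeq500 sequencing. Binding signal is the quotient of each hexamer's read frequency for a factor and its frequency for the tag-only sample.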
# ELK1 = molecular target: T2, ELK1 (Homo sapiens, UniProt P19419 1-428); conditions: protein: recombinant; tags: N-terminal GST; dsDNA, one strand shown
# T2 sequence: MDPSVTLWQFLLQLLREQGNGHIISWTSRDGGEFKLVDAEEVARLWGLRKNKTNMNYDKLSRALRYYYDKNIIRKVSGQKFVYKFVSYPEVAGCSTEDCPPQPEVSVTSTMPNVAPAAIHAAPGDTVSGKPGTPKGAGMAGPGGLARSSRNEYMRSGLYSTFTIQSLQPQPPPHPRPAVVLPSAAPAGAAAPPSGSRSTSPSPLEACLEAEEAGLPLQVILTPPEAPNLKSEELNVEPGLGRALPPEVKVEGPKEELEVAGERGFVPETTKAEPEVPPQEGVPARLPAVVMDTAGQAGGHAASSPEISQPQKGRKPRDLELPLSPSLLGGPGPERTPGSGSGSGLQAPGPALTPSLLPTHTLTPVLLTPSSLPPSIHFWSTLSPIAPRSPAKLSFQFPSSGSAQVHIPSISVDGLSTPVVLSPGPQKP
# Procedure, shortened: as §1
# GABPA = molecular target: T3, GABPA (Homo sapiens, UniProt Q06546 1-454); conditions: protein: recombinant; tags: N-terminal GST; dsDNA, one strand shown
# T3 sequence: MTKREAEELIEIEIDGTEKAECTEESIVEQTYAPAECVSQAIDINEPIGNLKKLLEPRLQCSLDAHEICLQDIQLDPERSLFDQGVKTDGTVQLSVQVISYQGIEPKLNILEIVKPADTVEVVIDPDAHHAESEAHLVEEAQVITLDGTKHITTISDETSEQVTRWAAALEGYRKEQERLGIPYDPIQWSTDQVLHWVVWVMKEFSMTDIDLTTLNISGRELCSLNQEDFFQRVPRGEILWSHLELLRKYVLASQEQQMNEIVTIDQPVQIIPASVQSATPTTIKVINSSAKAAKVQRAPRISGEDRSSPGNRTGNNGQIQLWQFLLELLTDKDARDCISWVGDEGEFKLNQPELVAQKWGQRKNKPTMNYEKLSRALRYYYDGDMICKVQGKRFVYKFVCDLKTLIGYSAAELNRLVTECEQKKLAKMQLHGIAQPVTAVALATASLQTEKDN
# Procedure, shortened: as §1
# ERG = molecular target: T4, ERG (Homo sapiens, UniProt P11308 1-479); conditions: protein: recombinant; tags: N-terminal GST; dsDNA, one strand shown
# T4 sequence: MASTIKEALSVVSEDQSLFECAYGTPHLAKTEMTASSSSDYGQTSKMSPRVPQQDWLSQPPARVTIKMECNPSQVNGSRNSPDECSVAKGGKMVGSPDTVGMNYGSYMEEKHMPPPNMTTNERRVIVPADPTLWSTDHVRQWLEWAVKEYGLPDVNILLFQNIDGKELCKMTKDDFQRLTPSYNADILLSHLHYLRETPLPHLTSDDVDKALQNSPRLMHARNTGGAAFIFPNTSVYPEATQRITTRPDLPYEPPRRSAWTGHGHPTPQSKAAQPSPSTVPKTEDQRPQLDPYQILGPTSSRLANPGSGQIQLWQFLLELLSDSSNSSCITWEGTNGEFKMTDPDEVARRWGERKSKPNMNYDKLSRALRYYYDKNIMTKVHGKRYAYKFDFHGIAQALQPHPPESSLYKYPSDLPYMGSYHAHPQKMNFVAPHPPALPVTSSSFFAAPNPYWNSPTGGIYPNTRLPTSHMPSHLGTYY
# Procedure, shortened: as §1
# ELF1 = ELF1 (Homo sapiens, UniProt P32519 1-619); conditions: protein: recombinant; tags: N-terminal GST; dsDNA, one strand shown
# ELF1, sequence (P32519 whole entry): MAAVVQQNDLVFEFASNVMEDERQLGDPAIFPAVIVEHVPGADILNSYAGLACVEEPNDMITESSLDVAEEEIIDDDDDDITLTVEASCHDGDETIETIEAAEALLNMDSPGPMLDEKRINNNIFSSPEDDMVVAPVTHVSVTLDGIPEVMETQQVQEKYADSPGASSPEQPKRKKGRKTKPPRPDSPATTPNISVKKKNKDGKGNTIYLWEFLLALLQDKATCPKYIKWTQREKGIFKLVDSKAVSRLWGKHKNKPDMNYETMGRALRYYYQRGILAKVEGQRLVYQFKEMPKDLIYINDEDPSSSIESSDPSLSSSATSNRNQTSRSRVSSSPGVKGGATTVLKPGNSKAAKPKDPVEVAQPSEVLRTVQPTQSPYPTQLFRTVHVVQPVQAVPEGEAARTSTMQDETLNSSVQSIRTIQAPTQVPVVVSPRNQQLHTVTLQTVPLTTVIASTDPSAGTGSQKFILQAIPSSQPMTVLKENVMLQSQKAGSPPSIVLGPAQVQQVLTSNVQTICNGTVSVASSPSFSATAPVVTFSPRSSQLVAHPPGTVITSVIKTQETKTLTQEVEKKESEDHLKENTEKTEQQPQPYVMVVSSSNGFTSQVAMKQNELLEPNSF
# Procedure, shortened: as §1
# EHF = molecular target: T5, EHF (Homo sapiens, UniProt Q9NZC4 1-300); conditions: protein: recombinant; tags: N-terminal GST; dsDNA, one strand shown
# T5 sequence: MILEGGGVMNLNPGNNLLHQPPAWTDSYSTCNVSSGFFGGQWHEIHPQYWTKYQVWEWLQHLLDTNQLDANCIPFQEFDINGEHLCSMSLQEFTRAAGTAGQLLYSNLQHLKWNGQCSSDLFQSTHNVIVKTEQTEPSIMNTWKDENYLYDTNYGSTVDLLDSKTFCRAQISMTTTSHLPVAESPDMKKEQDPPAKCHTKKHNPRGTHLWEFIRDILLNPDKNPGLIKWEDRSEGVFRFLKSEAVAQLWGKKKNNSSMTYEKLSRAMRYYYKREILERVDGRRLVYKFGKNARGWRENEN
# Procedure, shortened: as §1
# SPI1 = SPI1 (Homo sapiens, UniProt P17947 1-270); conditions: protein: recombinant; tags: N-terminal GST; dsDNA, one strand shown
# Procedure, shortened: as §1
# SPIB = SPIB (Homo sapiens, UniProt Q01892 1-262); conditions: protein: recombinant; tags: N-terminal GST; dsDNA, one strand shown
# SPIB, sequence (Q01892 whole entry): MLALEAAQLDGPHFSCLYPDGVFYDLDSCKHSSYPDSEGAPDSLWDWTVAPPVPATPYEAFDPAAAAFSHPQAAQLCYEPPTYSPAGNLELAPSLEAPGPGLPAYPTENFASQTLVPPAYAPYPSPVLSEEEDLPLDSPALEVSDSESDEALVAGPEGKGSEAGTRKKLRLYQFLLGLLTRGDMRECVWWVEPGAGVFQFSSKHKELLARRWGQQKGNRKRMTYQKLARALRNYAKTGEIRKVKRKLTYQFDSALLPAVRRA
# Procedure, shortened: as §1
# ELK3 = molecular target: T6, ELK3 (Homo sapiens, UniProt P41970 1-407); conditions: protein: recombinant; tags: N-terminal GST; dsDNA, one strand shown
# T6 sequence: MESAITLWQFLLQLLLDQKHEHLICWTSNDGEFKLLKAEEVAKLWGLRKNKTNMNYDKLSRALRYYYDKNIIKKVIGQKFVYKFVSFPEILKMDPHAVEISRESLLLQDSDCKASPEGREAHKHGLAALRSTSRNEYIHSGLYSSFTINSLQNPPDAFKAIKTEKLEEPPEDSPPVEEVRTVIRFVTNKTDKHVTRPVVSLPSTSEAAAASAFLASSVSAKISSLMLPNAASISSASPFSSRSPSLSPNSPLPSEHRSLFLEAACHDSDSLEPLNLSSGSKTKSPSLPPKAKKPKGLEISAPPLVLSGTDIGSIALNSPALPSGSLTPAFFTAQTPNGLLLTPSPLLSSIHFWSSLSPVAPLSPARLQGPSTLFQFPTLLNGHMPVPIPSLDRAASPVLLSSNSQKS
# Procedure, shortened: as §1
# FEV = molecular target: T7, FEV (Homo sapiens, UniProt Q99581 1-238); conditions: protein: recombinant; tags: N-terminal GST; dsDNA, one strand shown
# T7 sequence: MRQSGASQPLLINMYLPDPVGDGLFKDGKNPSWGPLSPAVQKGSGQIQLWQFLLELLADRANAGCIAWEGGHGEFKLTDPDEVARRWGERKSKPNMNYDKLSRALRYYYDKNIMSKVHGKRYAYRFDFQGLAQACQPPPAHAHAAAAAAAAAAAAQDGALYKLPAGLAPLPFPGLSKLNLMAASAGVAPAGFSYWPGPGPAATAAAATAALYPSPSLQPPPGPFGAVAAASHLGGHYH
# Procedure, shortened: as §1
# ETV5 = ETV5 (Homo sapiens, UniProt P41161 1-510); conditions: protein: recombinant; tags: N-terminal GST; dsDNA, one strand shown
# ETV5, sequence (P41161 whole entry): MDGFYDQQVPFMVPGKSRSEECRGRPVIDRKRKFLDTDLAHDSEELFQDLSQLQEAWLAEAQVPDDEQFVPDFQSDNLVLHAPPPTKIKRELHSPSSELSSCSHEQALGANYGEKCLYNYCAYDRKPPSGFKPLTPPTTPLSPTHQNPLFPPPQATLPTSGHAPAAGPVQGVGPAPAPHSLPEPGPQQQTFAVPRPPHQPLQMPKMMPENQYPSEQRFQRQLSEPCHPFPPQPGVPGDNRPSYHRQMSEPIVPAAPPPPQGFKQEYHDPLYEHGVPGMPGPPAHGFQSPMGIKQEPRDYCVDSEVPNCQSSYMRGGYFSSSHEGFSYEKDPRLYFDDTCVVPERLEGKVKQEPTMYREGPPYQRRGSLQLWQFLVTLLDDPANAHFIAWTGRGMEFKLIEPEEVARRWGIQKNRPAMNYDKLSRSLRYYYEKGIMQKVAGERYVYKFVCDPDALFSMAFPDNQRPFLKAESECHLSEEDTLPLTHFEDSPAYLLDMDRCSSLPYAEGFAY
# Procedure, shortened: as §1
# HSF1 = HSF1 (Homo sapiens, UniProt Q00613 1-529); conditions: protein: recombinant; tags: N-terminal GST; chain copies: 3; dsDNA, one strand shown
# HSF1, sequence (Q00613 whole entry): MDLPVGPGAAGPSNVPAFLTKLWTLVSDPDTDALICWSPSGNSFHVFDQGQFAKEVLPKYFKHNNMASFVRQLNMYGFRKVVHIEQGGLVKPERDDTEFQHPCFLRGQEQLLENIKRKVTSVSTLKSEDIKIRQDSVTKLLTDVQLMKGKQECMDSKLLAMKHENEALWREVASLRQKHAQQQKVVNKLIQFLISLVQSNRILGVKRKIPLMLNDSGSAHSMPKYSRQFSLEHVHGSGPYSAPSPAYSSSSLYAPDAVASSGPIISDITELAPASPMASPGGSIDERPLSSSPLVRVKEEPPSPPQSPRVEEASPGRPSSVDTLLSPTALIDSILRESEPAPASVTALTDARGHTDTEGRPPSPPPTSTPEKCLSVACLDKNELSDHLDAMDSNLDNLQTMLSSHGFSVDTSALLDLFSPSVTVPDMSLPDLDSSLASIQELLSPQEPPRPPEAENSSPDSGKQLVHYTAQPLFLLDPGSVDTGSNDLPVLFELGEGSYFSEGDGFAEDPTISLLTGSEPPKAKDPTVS
# Procedure, shortened: as §1
# SPIC = molecular target: T8, SPIC (Homo sapiens, UniProt Q8N5J4 1-248); conditions: protein: recombinant; tags: N-terminal GST; dsDNA, one strand shown
# T8 sequence: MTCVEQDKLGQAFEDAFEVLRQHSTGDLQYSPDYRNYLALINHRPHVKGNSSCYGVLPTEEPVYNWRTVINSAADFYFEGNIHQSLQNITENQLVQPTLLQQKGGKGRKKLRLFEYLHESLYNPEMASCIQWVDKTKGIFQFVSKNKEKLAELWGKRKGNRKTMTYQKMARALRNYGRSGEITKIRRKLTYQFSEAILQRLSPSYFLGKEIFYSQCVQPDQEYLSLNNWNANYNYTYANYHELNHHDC
# Procedure, shortened: as §1
# ELF4 = ELF4 (Homo sapiens, UniProt Q99607 1-663); conditions: protein: recombinant; tags: N-terminal GST; dsDNA, one strand shown
# ELF4, sequence (Q99607 whole entry): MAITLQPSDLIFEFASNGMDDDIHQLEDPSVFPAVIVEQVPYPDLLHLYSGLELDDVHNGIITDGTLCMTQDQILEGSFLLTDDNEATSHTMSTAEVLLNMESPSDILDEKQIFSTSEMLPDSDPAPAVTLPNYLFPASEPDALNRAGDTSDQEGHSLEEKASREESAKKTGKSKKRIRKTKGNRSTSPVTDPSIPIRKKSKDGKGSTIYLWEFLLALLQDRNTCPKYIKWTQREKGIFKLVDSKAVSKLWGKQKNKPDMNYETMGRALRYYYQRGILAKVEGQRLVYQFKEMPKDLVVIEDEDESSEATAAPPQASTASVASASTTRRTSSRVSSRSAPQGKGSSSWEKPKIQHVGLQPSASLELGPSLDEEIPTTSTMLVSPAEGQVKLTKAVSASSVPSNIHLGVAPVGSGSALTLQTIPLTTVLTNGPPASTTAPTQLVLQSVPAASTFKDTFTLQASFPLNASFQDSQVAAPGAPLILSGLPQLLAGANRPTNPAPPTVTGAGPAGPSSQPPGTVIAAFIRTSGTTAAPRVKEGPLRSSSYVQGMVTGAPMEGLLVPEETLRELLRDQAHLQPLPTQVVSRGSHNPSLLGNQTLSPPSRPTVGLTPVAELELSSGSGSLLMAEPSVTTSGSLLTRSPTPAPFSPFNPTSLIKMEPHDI
# Procedure, shortened: as §1
# ELK4 = molecular target: T9, ELK4 (Homo sapiens, UniProt P28324-2 1-405); conditions: protein: recombinant; tags: N-terminal GST; dsDNA, one strand shown
# T9 sequence: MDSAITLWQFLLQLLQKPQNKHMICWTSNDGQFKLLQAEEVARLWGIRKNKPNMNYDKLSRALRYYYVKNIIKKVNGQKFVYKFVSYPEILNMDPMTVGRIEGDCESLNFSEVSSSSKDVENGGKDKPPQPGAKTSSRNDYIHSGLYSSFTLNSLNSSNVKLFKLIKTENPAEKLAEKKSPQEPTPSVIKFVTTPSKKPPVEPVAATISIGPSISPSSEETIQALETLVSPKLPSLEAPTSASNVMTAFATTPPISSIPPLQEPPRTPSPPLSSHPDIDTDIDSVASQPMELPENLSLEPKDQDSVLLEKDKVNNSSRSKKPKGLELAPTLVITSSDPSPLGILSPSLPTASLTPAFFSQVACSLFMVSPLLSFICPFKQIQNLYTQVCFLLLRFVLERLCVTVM
# Procedure, shortened: as §1
# ETV2 = molecular target: T10, ETV2 (Homo sapiens, UniProt O00321 1-342); conditions: protein: recombinant; tags: N-terminal GST; dsDNA, one strand shown
# T10 sequence: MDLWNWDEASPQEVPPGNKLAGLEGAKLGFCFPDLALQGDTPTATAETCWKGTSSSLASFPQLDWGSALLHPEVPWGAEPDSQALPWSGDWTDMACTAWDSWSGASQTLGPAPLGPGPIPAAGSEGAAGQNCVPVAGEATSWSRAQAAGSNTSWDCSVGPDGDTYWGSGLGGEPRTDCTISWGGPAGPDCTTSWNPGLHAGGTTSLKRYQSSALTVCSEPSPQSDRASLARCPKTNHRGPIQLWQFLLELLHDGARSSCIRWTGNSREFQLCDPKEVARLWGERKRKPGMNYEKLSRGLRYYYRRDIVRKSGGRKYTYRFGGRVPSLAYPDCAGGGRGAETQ
# Procedure, shortened: as §1
# ELF3 = molecular target: T11, ELF3 (Homo sapiens, UniProt P78545 1-371); conditions: protein: recombinant; tags: N-terminal GST; dsDNA, one strand shown
# T11 sequence: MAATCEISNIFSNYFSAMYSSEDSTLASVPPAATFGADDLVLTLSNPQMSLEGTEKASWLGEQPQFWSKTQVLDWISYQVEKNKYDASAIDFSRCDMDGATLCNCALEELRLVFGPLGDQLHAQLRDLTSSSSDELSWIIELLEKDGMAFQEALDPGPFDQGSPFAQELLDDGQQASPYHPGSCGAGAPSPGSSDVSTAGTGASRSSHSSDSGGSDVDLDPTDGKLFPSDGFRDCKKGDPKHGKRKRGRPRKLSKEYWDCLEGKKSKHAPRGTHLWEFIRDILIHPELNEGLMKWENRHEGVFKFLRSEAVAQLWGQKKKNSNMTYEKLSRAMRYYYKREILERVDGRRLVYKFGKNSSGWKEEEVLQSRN
# Procedure, shortened: as §1
# ETV1 = ETV1 (Homo sapiens, UniProt P50549 1-477); conditions: protein: recombinant; tags: N-terminal GST; dsDNA, one strand shown
# ETV1, sequence (P50549 whole entry): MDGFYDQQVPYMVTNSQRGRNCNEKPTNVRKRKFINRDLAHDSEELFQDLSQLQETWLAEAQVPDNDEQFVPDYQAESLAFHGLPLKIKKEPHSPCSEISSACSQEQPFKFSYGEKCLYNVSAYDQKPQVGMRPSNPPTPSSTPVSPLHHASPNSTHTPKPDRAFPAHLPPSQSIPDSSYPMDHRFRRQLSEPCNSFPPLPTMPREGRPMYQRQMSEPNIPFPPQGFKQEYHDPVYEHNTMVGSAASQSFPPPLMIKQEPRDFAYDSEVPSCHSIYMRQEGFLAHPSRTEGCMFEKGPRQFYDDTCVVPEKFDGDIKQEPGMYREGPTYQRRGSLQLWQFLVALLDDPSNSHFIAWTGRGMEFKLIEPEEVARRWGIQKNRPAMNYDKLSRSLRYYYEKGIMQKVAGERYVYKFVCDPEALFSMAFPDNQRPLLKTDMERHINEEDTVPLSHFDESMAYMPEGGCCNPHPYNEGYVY
# Procedure, shortened: as §1
sequence,measurement,setting,value
TGCCGC,binding signal,FLI1,"1.33 fold enrichment (6-mer frequency, TF over GST control)"
same,binding signal,ELK1,"1.3 fold enrichment (6-mer frequency, TF over GST control)"
same,binding signal,GABPA,"1.33 fold enrichment (6-mer frequency, TF over GST control)"
same,binding signal,ERG,"1.24 fold enrichment (6-mer frequency, TF over GST control)"
same,binding signal,ELF1,"1.28 fold enrichment (6-mer frequency, TF over GST control)"
same,binding signal,EHF,"1.28 fold enrichment (6-mer frequency, TF over GST control)"
same,binding signal,SPI1,"1.37 fold enrichment (6-mer frequency, TF over GST control)"
same,binding signal,SPIB,"1.36 fold enrichment (6-mer frequency, TF over GST control)"
same,binding signal,ELK3,"1.26 fold enrichment (6-mer frequency, TF over GST control)"
same,binding signal,FEV,"1.27 fold enrichment (6-mer frequency, TF over GST control)"
same,binding signal,ETV5,"1.23 fold enrichment (6-mer frequency, TF over GST control)"
same,binding signal,HSF1,"1.03 fold enrichment (6-mer frequency, TF over GST control)"
same,binding signal,SPIC,"1.15 fold enrichment (6-mer frequency, TF over GST control)"
same,binding signal,ELF4,"1.35 fold enrichment (6-mer frequency, TF over GST control)"
same,binding signal,ELK4,"1.23 fold enrichment (6-mer frequency, TF over GST control)"
same,binding signal,ETV2,"1.06 fold enrichment (6-mer frequency, TF over GST control)"
same,binding signal,ELF3,"1.07 fold enrichment (6-mer frequency, TF over GST control)"
same,binding signal,ETV1,"1.3 fold enrichment (6-mer frequency, TF over GST control)"
